Results as given in PubChem BioAssay (NCI).
The panel holds about 83,000 compounds, 20% with a hit somewhere; the sample as a whole holds those more often.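 48-hour exposure, single concentration, 96-well plates; percent growth endpoint where 0 means no net growth. Active: below 10.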 A number with no mark means an inactive call. Calls of active or inactive are those of the source.

These compounds were tested on NCI/ADR-RES ovarian (assay: NCI-60 one-dose screen, 48 h (100 = growth as untreated, 0 = no growth, -100 = all killed)). Details: 10 µM unless noted.
Method: Growth inhibition of the NCI/ADR-RES human […] tumor cell line is measured as a screen for anti-cancer activity. Cells are grown in 96 well plates and exposed to the test compound for 48 hours. Compounds are tested at a single concentration, which is 10^-5 M for most compounds. The reported endpoint is percent growth (GI% or GIPRCNT), where numbers from 0 - 100% represent growth inhibition, and numbers from -100% - 0 represent cell death. For example, a value of 40 represents 60% growth inhibition. A value of 0 means no net growth occurred over the course of the experiment. A value of -40 indicates 40% of cells at the beginning of the experiment died by the end of the experiment. A value of -100 means all cells are dead at the end of the experiment.
NCI-60 Human Tumor Cell Lines Screen was performed using the standard one-dose NCI protocol, which is described in more detail at https://dtp.cancer.gov/discovery_development/nci-60/default.htm.
Compounds with GIPRCNT values below 10 were considered active. Activity score was based on GIPRCNT using the following formula: […]
Score is 0 for GIPRCNT values of 100 or above, 50 for GIPRCNT values of 0, and 100 for GIPRCNT values of -100.

Row | SMILES | growth
1 | O=C(NCCNC(=O)c1ccc([As](O)O)cc1)c1ccc([As](O)O)cc1 | 101%
2 | Oc1c(Br)cc(Br)cc1Br.[Cu+2] | 105%
3 | CCC(CC)(c1ccccc1)C(OC(N)=O)c1ccccc1 (stereo not given) | 79.9%
4 | O=[N+]([O-])c1ccccc1N1CCNCC1 | 93.6%
5 | CC1COC(=O)C1 (stereo not given) | 106%
6 | CCCCCCCCCCCCOc1ccc(C(=O)Oc2ccc(CSP3(=O)OCC4OC(n5cnc6c(N)ncnc65)C(F)C4OP(=O)(O)OCC4OC(n5ccc(=O)[nH]c5=O)C(F)C4O3)cc2)cc1 (stereo not given) | 102%
7 | CCOC(=O)C1(c2ccccc2)CCN(CC(=O)c2ccc(NC(C)=O)cc2)CC1 | 107%
8 | CNC(C)Cc1ccccc1 (stereo not given) (tested in a mixture with another compound) | 104%
9 | O=C(O)C1(Br)CC12c1ccccc1-c1ccccc12 (stereo not given) | 104%
10 | Cc1cc(NC(=O)NCCOc2ccc(N3C(N)=NC(N)=NC3(C)C)cc2Cl)ccc1S(=O)(=O)F | 102%
11 | CN(C)P1(N(C)C)=NP(N(C)C)(N(C)C)=NP(N(C)C)(N(C)C)=N1 | 107%
12 | CC[C@]12C=CCN3CC[C@@]4(c5ccc(OC)cc5N(C)[C@H]4[C@@](O)(C(=O)OC)[C@@H]1OC(=O)CCCN1CCN(CCCC(=O)O[C@@H]4[C@]5(CC)C=CCN6CC[C@@]7(c8ccc(OC)cc8N(C)[C@H]7[C@@]4(O)C(=O)OC)[C@@H]65)CC1)[C@@H]32 | -40.6% (active)
13 | O=C(O)c1nn(Cc2ccc(Cl)cc2)c2ccccc12 | 112%
14 | CC12CCC3C(CC=C4CC(O)CCC43C)C1C/C(=C\N1CCOCC1)C2=O (stereo not given) | 106%
15 | OC1CCCCC1N1CCC(c2ccccc2)CC1 (stereo not given) | 99.7%
16 | O=C1NC(=O)C(CN2C(=O)C3(c4ccccc42)[C@H](Cl)C(=O)N3c2ccccc2)C(=O)N1 (stereo not given in full) | 86.7%
17 | Cc1ccc(C[As+](c2ccccc2)(c2ccccc2)c2ccccc2)cc1 | 99.2%
18 | CN1CC2CCC(C1)C2=O | 106%
19 | CC1(C)CC2(CC(C)(C)c3cc(O)c(O)cc32)c2cc(O)c(O)cc21 | 103%
20 | O=[N+]([O-])c1cc([N+](=O)[O-])c(Cl)c(Cl)c1Cl | 21.4%

Row | SMILES | growth
21 | Fc1ccc(C2=NN(c3ccccc3)C(c3sc(N(CCCl)CCCl)nc3Cl)C2)cc1 (stereo not given) | 92.3%
22 | [N-]=[N+]=NC(C(=O)O)c1ccccc1 (stereo not given) | 107%
23 | N#C[Se]CCCNS(=O)(=O)C1CC2C=CC1C2 (stereo not given) | -3.8% (active)
24 | C[C@]12C[C@H](O)[C@H]3[C@@H](CCC4=CC(=O)CC[C@@]43C)[C@@H]1CC[C@@H]2O | 104%
25 | CC(C)OC(=S)[S-].[Au+].c1ccc([PH+](c2ccccc2)c2ccccc2)cc1 | 67.6%
26 | CC(=O)N(C)C1=Nc2ccc(Cl)cc2C(c2ccccc2)=[N+]([O-])C1 | 111%
27 | CCCCCN(CCCCC)CC(O)c1ccc(C)c(Cl)c1 (stereo not given) | 104%
28 | NC(Cc1ccc2c(c1)OCO2)c1ccc2c(c1)OCO2 (stereo not given) | 107%
29 | O=C(CI)Nc1ccc(Br)cc1 | 100%
30 | N#[N+]c1nc2nc(N)[nH]c(=O)c2[nH]1 | 101%
31 | Clc1ccc(SSC(Cl)(Cl)Cl)cc1 | 117%
32 | COC[CH2][Hg][C]#[C][Hg][CH2]COC | 102%
33 | Nc1ncnc2c1c(C(=O)NO)cn2C1OC(CO)C(O)C1O (stereo not given) | 2.24% (active)
34 | Nc1c(Br)cc([N+](=O)[O-])cc1[N+](=O)[O-] | 105%
35 | Cc1ccc(C(=O)C2CN(C)CCC2(O)c2ccc(C)cc2)cc1 (stereo not given) | 103%
36 | C=CC(O)CN1CC1CC (stereo not given) | 97.4%
37 | COc1cc(NCCCCCN=C(N)N)c2ncccc2c1 | 104%
38 | C[As](=O)(O)c1ccc(C(=O)O)cc1 | 108%
39 | CCC(CO)NC1CCCCC1 (stereo not given) | 80.9%
40 | N#[N+]c1cnc([O-])[nH]c1=O | -8.91% (active)
